According to PubChem BioAssay:
Calls of active or inactive are those of the source.

Tests used:
[1] = optical density shifts of acrAB sulA E. coli – strain DRC41, OD650, 48 h, E. coli filamentation inducer project, primary screen (AID 1152); conditions: higher = more signal, called active from +8 up or from −8 down;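 note: E. coli MC1000 strain DRC41 lacking acrAB efflux pump and sulA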
[2] = probe aLefty1 binding on compound microarray – biochemical, small-molecule microarray, 635/667 nm fluorescence, primary screen (AID 1153); conditions: higher = more signal;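 note: score merges spot fluorescence with signal-to-noise ratio from the scanned slide images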
[3] = plasmodial surface anion channel blockers, osmotic lysis – cell-based, P. falciparum Indochina, OD700, 1 h, primary screen (AID 1154); conditions: P. falciparum Indochina infected RBC osmotic lysis, higher = more signal, called active from +8 up or from −8 down
[4] = plasmodial surface anion channel blockers, osmotic lysis – cell-based, P. falciparum Indochina, OD700, 2 h, primary screen (AID 1155);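 note: lysis reports solute entry through the parasite surface anion channel PSAC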; conditions: P. falciparum Indochina infected erythrocytes, higher = more signal, called active from +8 up or from −8 down
[5] = changes in parasitized red cell lysis, either direction – P. falciparum Indochina, OD700, 3 h, PSAC antagonist project, primary screen (AID 1156); conditions: P. falciparum-infected erythrocytes, osmotic lysis, higher = more signal, called active from +8 up or from −8 down
[6] = plasmodial surface anion channel blockers, osmotic lysis – cell-based, P. falciparum Indochina, OD700, 18 h, primary screen (AID 1157); conditions: P. falciparum Indochina infected erythrocytes, osmotic lysis OD700, 18 h; higher = more signal, called active from +8 up or from −8 down
[7] = S6 kinase pathway phospho-S6 level changes – cell-based, A549, cytoblot, luminescence, serum-stimulated, primary screen (AID 1158); conditions: 5 h, higher = more signal;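 note: serum-stimulated A549 lung adenocarcinoma cells; signal is phosphorylated S6 detected by cytoblot immunostaining with HRP secondary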
[8] = target: NADPH oxidase 2 (Homo sapiens) (UniProt P04839); assay: compounds shifting NOX2 Amplex Red fluorescence – cell-based, HEK293-NOX2, PMA-stimulated, NOX inhibitor project, primary screen (AID 1159); conditions: 45 min, higher = more signal, called active from +8 up or from −8 down; note: test concentration not given here
[9] = target: NADPH oxidase 4 (Homo sapiens) (UniProt Q9NPH5); assay: compounds shifting NOX4 Amplex Red fluorescence – cell-based, HEK293-NOX4, tetracycline-induced, NOX inhibitor project, primary screen (AID 1160); conditions: HEK293-NOX4, Amplex Red H2O2 fluorescence, 45 min; higher = more signal, called active from +8 up or from −8 down
[10] = target: NADPH oxidase 5 (Homo sapiens) (UniProt Q96PH1); assay: compounds shifting NOX5 Amplex Red fluorescence – cell-based, HEK293-NOX5, NOX inhibitor project, primary screen (AID 1161); conditions: HEK293-NOX5, ionomycin, 45 min, higher = more signal
[11] = compound effects on lung adenocarcinoma cell viability – A549, calcein-AM fluorescence, 48 h, basal, profiling panel (AID 1162); conditions: higher = more signal; note: test concentration not given here
[12] = compound effects on differentiated 3T3-L1 adipocyte viability – cell-based, 3T3-L1 adipocytes, calcein-AM fluorescence, 48 h, basal, profiling panel (AID 1163); conditions: 3T3-L1 adipocytes viability, higher = more signal; note: test concentration not given here
[13] = compound effects on hepatocellular carcinoma cell viability – HepG2, calcein-AM fluorescence, 48 h, basal, profiling panel (AID 1164); conditions: higher = more signal; note: test concentration not given here
[14] = compound effects on multiple myeloma cell viability – MM1S, calcein-AM fluorescence, 48 h, basal, profiling panel (AID 1165); conditions: higher = more signal; note: test concentration not given here
[15] = calcein-AM signal in unstimulated myeloma cells – cell-based, calcein-AM fluorescence, 48 h, PK04 Diversity Set, profiling panel (AID 1166); conditions: RPMI8226 myeloma viability, higher = more signal;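 note: cells grown under basal conditions without added stimulus; test concentration not given here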
[16] = JC-1 mitochondrial signal, unstimulated HepG2 cells – cell-based, JC-1 fluorescence, 24 h, 100 nL compound, profiling panel (AID 1167); conditions: HepG2 mitochondrial potential, higher = more signal; note: test concentration not given here
[17] = JC-1 mitochondrial signal, unstimulated adipocytes – cell-based, JC-1 fluorescence, 3T3-L1 adipocytes, 24 h, 100 nL compound, profiling panel (AID 1168); conditions: JC-1 mitochondrial fluorescence, higher = more signal, called active from +8 up or from −8 down; note: test concentration not given here
[18] = JC-1 mitochondrial signal, unstimulated myeloma cells – cell-based, JC-1 fluorescence, RPMI8226, 24 h, 100 nL compound, profiling panel (AID 1169); conditions: JC-1 mitochondrial potential fluorescence, higher = more signal; note: test concentration not given here
[19] = JC-1 mitochondrial signal, unstimulated MM1S myeloma – cell-based, JC-1 fluorescence, 24 h, 100 nL compound, profiling panel (AID 1170); conditions: MM1S mitochondrial potential, higher = more signal; note: test concentration not given here
[20] = resazurin metabolic signal in A549 cells – cell-based, resazurin fluorescence, 24 h, PK04 Diversity Set, profiling panel (AID 1171); conditions: A549 viability, higher = more signal, called active from +8 up or from −8 down; note: test concentration not given here

NADPH oxidase 4 (Homo sapiens), sequence (Q9NPH5 whole entry, looked up): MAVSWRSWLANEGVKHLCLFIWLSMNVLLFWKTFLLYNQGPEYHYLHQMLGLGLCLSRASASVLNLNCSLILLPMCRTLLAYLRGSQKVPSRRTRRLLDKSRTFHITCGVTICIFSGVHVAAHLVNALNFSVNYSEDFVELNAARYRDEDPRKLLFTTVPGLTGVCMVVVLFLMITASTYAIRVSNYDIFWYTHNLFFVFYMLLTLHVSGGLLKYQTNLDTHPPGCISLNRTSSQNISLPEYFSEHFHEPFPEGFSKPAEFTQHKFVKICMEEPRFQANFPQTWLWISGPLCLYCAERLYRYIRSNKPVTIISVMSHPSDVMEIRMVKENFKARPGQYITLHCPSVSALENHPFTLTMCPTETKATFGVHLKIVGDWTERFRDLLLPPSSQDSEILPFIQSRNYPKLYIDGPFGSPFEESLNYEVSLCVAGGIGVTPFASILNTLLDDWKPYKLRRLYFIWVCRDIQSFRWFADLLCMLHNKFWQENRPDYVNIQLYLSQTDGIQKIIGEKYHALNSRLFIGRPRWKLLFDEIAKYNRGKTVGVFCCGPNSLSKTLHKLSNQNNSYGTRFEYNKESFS
NADPH oxidase 2 (Homo sapiens), sequence (P04839 whole entry, looked up): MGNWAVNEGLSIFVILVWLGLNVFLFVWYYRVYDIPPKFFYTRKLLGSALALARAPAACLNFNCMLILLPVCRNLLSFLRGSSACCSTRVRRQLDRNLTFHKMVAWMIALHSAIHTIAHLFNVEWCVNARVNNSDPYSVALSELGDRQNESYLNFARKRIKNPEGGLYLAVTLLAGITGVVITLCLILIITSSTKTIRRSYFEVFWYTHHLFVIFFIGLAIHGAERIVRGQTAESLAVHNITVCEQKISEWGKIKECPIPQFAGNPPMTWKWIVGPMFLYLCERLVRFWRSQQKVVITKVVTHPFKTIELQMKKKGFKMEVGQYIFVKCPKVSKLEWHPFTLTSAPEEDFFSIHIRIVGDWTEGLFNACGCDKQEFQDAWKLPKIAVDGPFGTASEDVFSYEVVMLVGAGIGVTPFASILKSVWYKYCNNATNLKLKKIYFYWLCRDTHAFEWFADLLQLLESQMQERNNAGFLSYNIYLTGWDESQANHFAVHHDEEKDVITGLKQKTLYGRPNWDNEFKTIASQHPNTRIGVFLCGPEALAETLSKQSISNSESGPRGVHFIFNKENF
NADPH oxidase 5 (Homo sapiens), sequence (Q96PH1 whole entry, looked up): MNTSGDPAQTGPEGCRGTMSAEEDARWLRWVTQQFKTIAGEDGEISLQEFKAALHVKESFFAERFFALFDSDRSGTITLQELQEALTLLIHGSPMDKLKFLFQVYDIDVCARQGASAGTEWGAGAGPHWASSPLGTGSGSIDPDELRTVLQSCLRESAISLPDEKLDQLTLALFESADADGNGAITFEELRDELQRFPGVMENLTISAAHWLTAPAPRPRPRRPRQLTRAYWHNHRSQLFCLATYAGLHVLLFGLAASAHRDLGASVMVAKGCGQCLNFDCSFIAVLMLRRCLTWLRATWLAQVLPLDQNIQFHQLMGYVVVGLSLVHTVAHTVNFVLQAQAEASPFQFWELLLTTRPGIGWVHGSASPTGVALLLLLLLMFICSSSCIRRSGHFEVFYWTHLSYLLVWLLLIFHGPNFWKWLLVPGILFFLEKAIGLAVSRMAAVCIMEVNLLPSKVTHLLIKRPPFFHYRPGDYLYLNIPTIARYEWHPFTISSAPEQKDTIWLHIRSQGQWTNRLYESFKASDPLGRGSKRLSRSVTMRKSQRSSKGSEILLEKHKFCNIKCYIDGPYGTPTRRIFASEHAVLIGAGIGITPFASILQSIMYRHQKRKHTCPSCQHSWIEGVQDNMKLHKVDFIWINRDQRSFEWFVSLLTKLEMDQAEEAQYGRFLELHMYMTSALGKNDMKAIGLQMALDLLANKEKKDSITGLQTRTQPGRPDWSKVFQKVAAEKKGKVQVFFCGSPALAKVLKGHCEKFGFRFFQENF

Row | Compound | z-score [1] | composite z-score [2] | z-score [3] | z-score [4] | z-score [5] | z-score [6] | z-score [7] | z-score [8] | z-score [9] | z-score [10] | z-score [11] | z-score [12] | z-score [13] | z-score [14] | z-score [15] | z-score [16] | z-score [17] | z-score [18] | z-score [19] | z-score [20]
1 | O=C1N(CCS(=O)(=O)c2ccccc2)Cc2ccccc2C[C@@]12COC(c1ccc(OCCCO)cc1)=N2 | -2.34 (inactive) | 0.153 | 25.9 (active) | 15.1 (active) | 4.23 (inactive) | 2.14 (inactive) | -0.0579 | -5.26 (inactive) | -0.159 (inactive) | -3.16 | -0.696 | 0.643 | 1.13 | -2.84 | -1.53 | -1.08 | 0.0146 (inactive) | -1.03 | -2.13 | -3.42 (inactive)
2 | NC(=O)NCC#Cc1ccc2c(c1)[C@]1(C(=O)N2)[C@H](c2ccc(OCCO)cc2)N2[C@H](c3ccccc3)[C@H](c3ccccc3)OC(=O)[C@H]2[C@@H]1C(=O)N1CCCCCCC1 | -1.89 (inactive) | 2.86 | 4.46 (inactive) | 1.05 (inactive) | 0.323 (inactive) | 0.565 (inactive) | -0.0231 | 1.9 (inactive) | 1.15 (inactive) | 0.333 | -0.702 | -0.467 | -0.455 | 0.135 | -1.31 | -1.76 | -1.87 (inactive) | -0.638 | -1.02 | 0.252 (inactive)
3 | CN(C)CCCC[C@@H]1NC(=O)[C@H]2C[C@@H](C(=O)NCCCCCCNC(=O)CS)[C@@H](c3ccc(O)cc3)N2C1=O | 0.446 (inactive) | 0.0048 | 2.46 (inactive) | 0.374 (inactive) | 1.84 (inactive) | 0.178 (inactive) | 0.469 | 1.35 (inactive) | 1.78 (inactive) | 1.52 | -0.877 | 0.0215 | -1.35 | -0.245 | -1.02 | -1.45 | -0.715 (inactive) | 0.683 | 0.441 | -0.415 (inactive)
4 | [N-]=[N+]=NCc1ccccc1[C@H]1OC(c2ccc(OCCCO)cc2)=N[C@@]1(Cc1ccccc1N=[N+]=[N-])C(=O)NCCN1CCOCC1 | 0.0417 (inactive) | 0.194 | 24.7 (active) | 16.2 (active) | 1.7 (inactive) | 1.85 (inactive) | -0.0338 | -0.753 (inactive) | -0.358 (inactive) | 1.41 | -0.71 | -0.675 | 0.0583 | -1.71 | -1.52 | -0.247 | -0.738 (inactive) | -0.841 | -0.549 | 0.0825 (inactive)
5 | Cc1cc(C)c(C(O)C2C=CC3C(=O)N(c4ccccc4)C(=O)C3N2Nc2ccc([N+](=O)[O-])cc2)c(C)c1 (stereo not given) | -0.613 (inactive) | 0.703 | 6.15 (inactive) | 1.76 (inactive) | 0.252 (inactive) | 1.13 (inactive) | -0.62 | -0.305 (inactive) | -0.661 (inactive) | -1.63 | -0.308 | 1.09 | -0.0308 | -0.86 | -0.662 | -1.95 | -3.61 (inactive) | -0.367 | -1.04 | 0.634 (inactive)
6 | CCC[C@@H]1C[C@@]1(CCC)[C@@H](NC(=O)c1cccs1)c1ccc(Cl)cc1 | -0.26 (inactive) | 0.0319 | -0.119 (inactive) | -0.639 (inactive) | 0.307 (inactive) | 0.0519 (inactive) | -0.392 | -1.47 (inactive) | -0.556 (inactive) | 0.684 | -0.162 | -0.608 | -0.892 | -2.77 | -4.78 | -0.52 | 0.028 (inactive) | -0.000314 | -0.386 | 4.94 (inactive)
7 | NC(=O)NCC#Cc1ccc2c(c1)[C@]1(C(=O)N2)[C@H](c2ccc(O)cc2)N2[C@H](c3ccccc3)[C@H](c3ccccc3)OC(=O)[C@H]2[C@@H]1C(N)=O | 0.373 (inactive) | -0.127 | 0.792 (inactive) | 0.215 (inactive) | 1.15 (inactive) | 0.319 (inactive) | 0.112 | 0.408 (inactive) | -0.571 (inactive) | -0.72 | 0.233 | -1.07 | 0.705 | 0.669 | 1.23 | -0.538 | -0.06 (inactive) | -0.371 | -0.691 | -1.08 (inactive)
8 | COC(=O)[C@@]1(Cc2ccccc2)[C@H]2c3cc(C(=O)N4CCCC4)n(Cc4ccc(OC(F)(F)F)cc4)c3C[C@H]2CN1C(=O)c1ccccc1 | -2.11 (inactive) | 0.592 | 3.6 (inactive) | 1.2 (inactive) | 1.01 (inactive) | 1.35 (inactive) | -0.366 | 0.828 (inactive) | 1.34 (inactive) | 0.914 | -0.975 | -0.8 | -1.56 | -1.89 | -2.47 | 1.77 | -1.42 (inactive) | -0.717 | -0.934 | -1.46 (inactive)
9 | CCCN1C(=O)[C@@H]2Cc3c([nH]c4ccccc34)[C@@H](c3cccc(O)c3)N2C1=O | -0.524 (inactive) | 0.0742 | -0.578 (inactive) | -0.108 (inactive) | -0.539 (inactive) | -0.114 (inactive) | 0.257 | -0.904 (inactive) | -1.02 (inactive) | -0.413 | -0.362 | 0.407 | -1.81 | 0.342 | -0.178 | -1.45 | 0.137 (inactive) | -0.137 | -0.211 | 0.264 (inactive)
